Results reported in ChEMBL document CHEMBL3988442, “University of Dundee, Small-Polar-MMV Screening Library” (2021).
The whole screen tested about 53,000 compounds, of which about 900 (1.7%) showed an effect of 50% or more. This excerpt belongs to a sample that is enriched for strong results.

system: Mycobacterium tuberculosis; assay: Cornell - Phenotypic assay to identify agents that inhibit growth of Mycobacterium tuberculosis; assay type: functional; design: scale not given: direction of the effect not stated beside the values; conditions: 10 mM as filed; unlikely as a test dose

SMILES	Percent Effect [%]
Cn1ccnc1CN1CCCN(C(=O)c2ccc3ccccc3c2)CC1	4.708
CC(C)C1SCC(=O)Nc2c1c(O)nn2C1CCCCC1 (stereo unspecified)	13.37
Cc1ccc(NC(=O)CNc2cccc(C(N)=O)c2C)c(C)c1	-29.06
Cc1csc(CNC(=O)NCC(O)c2ccccc2)n1 (stereo unspecified)	-28.19
NC(=O)CN1CCCC(c2cncc(Nc3ncccn3)n2)C1 (stereo unspecified)	28.6
Cc1ccc(CN(CCCn2ccnc2)Cc2ccccc2O)s1.O=C(O)CC(O)(CC(=O)O)C(=O)O	-13.23
FC1(F)CCN(Cc2cccnc2)CC12CCN(c1ccccc1)C2.O=C(O)C(F)(F)F.O=C(O)C(F)(F)F.O=C(O)C(F)(F)F (stereo unspecified)	59.15
CN(CC(=O)NC1(C)CCS(=O)(=O)C1)Cc1ccc(Br)cc1 (stereo unspecified)	-6.576
c1nc(CCNc2nc(C3CC3)nc3c2CCNCC3)c[nH]1	8.345
COc1ccc(CC(=O)Nc2c(C)nc(N3CCCC3)nc2C)cc1	59.35
Cc1cc(NCc2ccco2)nc2[nH]nc(N)c12	73.02
CN(C)c1cc2c(nn1)CCN(C(=O)C1CCc3ccccc31)C2 (stereo unspecified)	-36.17
CSc1[nH]c(=O)c(C(=O)N2CCCC2c2cccs2)cc1C#N (stereo unspecified)	17.36
NC(=O)C1CN(C(=O)Nc2ccccc2SC2CCCC2)CCO1 (stereo unspecified)	18.89
CN1CCOC(CNC(=O)C2(c3cccc(C(F)(F)F)c3)CCCC2)C1 (stereo unspecified)	17.35
NC(=O)N1CCC(C(=O)NC2CCc3nccn3C2)CC1 (stereo unspecified)	-11.45
COc1cccc2cc(CNCc3ccc(N4CCCC4)nc3)oc12	-14.56
CCn1ncc2c1CCCC2NCc1cccc2c1OCO2 (stereo unspecified)	-8.826
CN(C)c1ccc(C(=O)NCCCc2ccccn2)cn1	-1.76
CNc1[nH]nc(N)c1NC(=O)c1ccccc1	107.3
Cc1cc(NS(=O)(=O)c2ccccc2F)ccc1-n1cccc1C(=O)O	63.88
O=C(NCC(=O)N1CCc2ccccc2C1)c1ccoc1	-20.14

SMILES	Percent Effect [%]
O=C(NCc1ccc(OCC2CC2)nc1)C1COc2ccccc2O1 (stereo unspecified)	16.73
COc1cc(CC2CC(c3ccc4c(c3)OCO4)=NO2)cc2c1OCO2 (stereo unspecified)	30.67
CC(C)C(=O)Nc1cccc(OCC(=O)NCc2ccccc2F)c1	6.908
Cc1cc(O)cc(C2CCCN2C(=O)c2ccncc2)n1 (stereo unspecified)	3.916
Cc1cnn(C2CCCN(C(=O)c3ccc(O)nc3)C2)c1 (stereo unspecified)	-59.29
O=c1[nH]c(CCN2CCN(CC(F)(F)F)CC2)nc2ccccc12	106.7
Cl.O=C(NC1CCCC1)c1ccnc(C2CCNCC2)c1	56.56
Oc1ccc(Cl)cc1CNCc1cccc(C(F)(F)F)c1	70.21
COc1ccccc1-c1cc(NC(=O)COCC2CC2)[nH]n1	43.6
Cc1nc(CN2CCO[C@@H]3CN(Cc4ccsc4)C[C@@H]3C2)cs1.O=C(O)C(F)(F)F.O=C(O)C(F)(F)F	22.49
CCN(Cc1ncc(C(C)(C)C)o1)Cc1ccccc1C	-5.269
CC(C)c1nn(C)c(N(C)C)c1CNC1CCN(CC2CC2)CC1	58.14
CCc1cnc(N2C[C@H]3C[C@H](C(=O)N4CCOCC4)[C@@H](C2)O3)nc1.O=C(O)C(F)(F)F	10.32
CN(C)CCN1C(=O)CCC12CCCN(C(=O)c1cccnc1)CC2.O=C(O)C(F)(F)F.O=C(O)C(F)(F)F (stereo unspecified)	28.27
NC(=O)c1c(-c2ccc(Cl)cc2)csc1NC(=O)CCC(=O)O	-1.119
Cn1cccc1C(O)CNC(=O)c1ccc2nsnc2c1 (stereo unspecified)	20.08
CC(=O)N1CCC(CCc2ccnc(NC(=O)c3ccccn3)c2)CC1	-18.95
Cn1ccnc1CN1CCCN(C(=O)c2cccc(CC#N)c2)CC1	-5.317
CNC(=O)c1sc2ccccc2c1C1CCN(c2cc(C)nc(C)n2)C1 (stereo unspecified)	-31.24
CSc1cccc(CNC(=O)[C@H]2CNC[C@@H](C(=O)N3CCOCC3)C2)c1	-25.42
CCOc1ccccc1CCC(=O)Nc1c(C)nn(C)c1C	-20.08
COc1cccc(CNCC2CN(C)CCO2)c1 (stereo unspecified)	10.27

SMILES	Percent Effect [%]
CCCn1ncc(-c2ccnc(NC3CC(C)(C)NC(C)(C)C3)n2)c1C	-32.04
Cc1cc(OCC(=O)NS(=O)(=O)c2c(C)noc2C)ccc1Cl	39.96
Cc1ncsc1C(=O)N1CCc2nnc(C3CCCCN3C)n2CC1 (stereo unspecified)	8.689
CCc1ccc(CN(CCCn2ccnc2)Cc2ccc(C)s2)o1.O=C(O)CC(O)(CC(=O)O)C(=O)O	67.99
O=C(C1CCCO1)N1C[C@@H]2CCN(c3cnccn3)C[C@@H]2C1.O=C(O)C(F)(F)F (stereo partly specified)	30.53
COc1cccc(CN2CCN(c3cccc(C(C)C)n3)CC2)c1F	57.83
Cl.O=C(NCCn1nc(C2CCNC2)c2cccnc21)C1CC1 (stereo unspecified)	-8.257
Cc1cc(-c2nccs2)nc(C2CCN(Cc3cccs3)CC2)n1	25.07
CCCc1cc(CNC2CCN(c3cc(C(C)C)nc(C)n3)CC2)on1	-3.278
CN1CCOC(CN(C(=O)CCc2cnn(C)c2)c2nccs2)C1 (stereo unspecified)	-11.48
COc1ccc(CN2CCC3(CC(C(=O)NCC(C)C)=NO3)C2)cc1 (stereo unspecified)	19.34
Cc1cc(N2CCCC2Cn2nc(C)cc2C)n2ncnc2n1 (stereo unspecified)	-13.82
CNC(=O)[C@@H]1CN(C(=O)COC)C[C@H]1c1ccnc(N2CCCC2)n1	50.96
CC(C)Nc1nc(N2CCCC2)nc2c1CN(S(C)(=O)=O)CC2	12.79
CCc1noc(C(C)N2CCN(c3ccc(C#N)cn3)CC2)n1 (stereo unspecified)	-10.8
COC(=O)C(NC(=O)Nc1ccc(C(C)=O)cc1)C(C)C (stereo unspecified)	6.824
Cc1[nH]/c(=N\C(=O)c2csc(NC3CCCC3)n2)sc1C	105
COc1ccc(N2CCC(NCc3csc(C(C)C)n3)CC2)cc1	77.68
COc1ccc(C2CNCCN2C(=O)c2cccc3cccnc23)cc1 (stereo unspecified)	-23.3
Cc1cc(N2CCOCC(Cc3ccc4[nH]ccc4c3)C2)ncn1 (stereo unspecified)	26.85
CN1C[C@@H](C(=O)NC(C)(C)C)[C@@]2(COc3ccc(F)cc3C2=O)C1	28.72
c1ccc(CN2CCC(c3nccnc3-n3ccnc3)CC2)cc1	-13.47

SMILES	Percent Effect [%]
CC(C)CN1C[C@H]2C[C@H](C(=O)Nc3cccnc3)[C@@H](C1)O2	6.477
Cc1nn(Cc2ccc(F)cc2)c2[nH]nc(N)c12	41.44
O=C(c1ccoc1)N1CCCn2cnc(COCC3CC3)c2C1	7.498
Cc1nn(CCCNC(=O)C2CCN(S(C)(=O)=O)CC2)cc1Cl	12.8
Cn1nnc(NCc2ccc(-c3ccc(Br)cc3)o2)n1	60.92
Cc1nc(CNCC2CN(C)CCO2)cs1 (stereo unspecified)	0.5218
COc1cccc(CNC(=O)Cn2ccc3c(C)nn(C)c3c2=O)c1	4.678
Cc1cccc(CN2CCC3(CCN(Cc4ccccn4)C3)C2=O)c1.O=C(O)C(F)(F)F.O=C(O)C(F)(F)F (stereo unspecified)	1.967
CCCn1nnnc1CN(c1ccc(N2CCOCC2)cc1)C(C)C	100.7
CCCC(NC(=O)c1cscc1C)c1nnn[nH]1 (stereo unspecified)	-31.84
CN(C)[C@@H]1CN(Cc2ccccn2)C[C@H]1c1cn(C)c2ccccc12.Cl	54.37
CNC(=O)c1ccc(C2CN(C(=O)c3scnc3C)CCO2)nc1 (stereo unspecified)	-17.28
COc1ccc(C(NCc2ccc(C#N)cc2)C2CC2)cc1.Cl (stereo unspecified)	-15.68
CCC(CN1CCCCC1)NC(=O)C1(c2cccc(F)c2)CC1.O=C(O)CC(O)(CC(=O)O)C(=O)O (stereo unspecified)	45.73
c1cncc(CNc2ccccc2-c2nn[nH]n2)c1	72.98
O=C(O)c1nnn(-c2ccc(F)c(F)c2)c1-c1ccncc1	8.364
Cc1nn(C)cc1CN1CCCC1c1cccc(Nc2nccs2)n1 (stereo unspecified)	56.13
Cc1cccc(CN2CCC3(CCN(c4ncccn4)C3)C2=O)c1 (stereo unspecified)	5.151
CC(C)c1cc(N2CCC(CCC(=O)NC3CC3)CC2)n2nccc2n1	19.75
CC(C)c1n[nH]c(C2CN(C(=O)c3ncoc3C(C)C)CCO2)n1 (stereo unspecified)	-2.194
Cc1ccc(CN2CCN(c3ncccc3C(N)=O)CC2CCO)cc1 (stereo unspecified)	16.45
O=C(NCCNC(=O)c1scnc1Cl)c1cccs1	-53.65

SMILES	Percent Effect [%]
COCCCN(Cc1ccccn1)S(=O)(=O)c1ccc(OC)cc1	-5.527
Cc1nn(C)cc1-c1cc(C(=O)NCC(C)(C)c2cccc(F)c2)n[nH]1	26.97
Cc1nc(-c2ccncc2)nc(N(C)CCc2ccncc2)c1C	-4.993
O=c1[nH]cc(N2CCCCC2)c(=O)[nH]1	4.601
COC(=O)CCC(=O)N(Cc1ccc2cc[nH]c2c1)C1CC1	90.28
Cc1ncccc1-c1cc2cccnc2n1CCCNC(=O)C1CC1.Cl	15.61
Cc1c(C(=O)N2CCN(c3ncccn3)CC2)n(C)c2ccc(Cl)cc12	45.95
Cc1cc(CNc2cc(Cl)ccc2Cl)no1	51.97
COc1ccc(Br)c(NC(=O)NCc2ncnn2C)c1	-5.732
CC(C)c1cc(C(=O)O)nc2[nH]c(=O)[nH]c(=O)c12	12.95
O=C(COC[C@]12COC[C@H]1CN(C1CCC1)C2)N1CCCC1.O=C(O)C(F)(F)F	-23.94
Cc1noc(C)c1CCC(=O)N[C@@H]1CC[C@@H](Oc2cccnc2)[C@@H]1O	15.37
COc1cc(N2C[C@@H]3COC[C@]3(COc3cccnc3)C2)ncn1.O=C(O)C(F)(F)F.O=C(O)C(F)(F)F	-11.05
O=C(c1ccccn1)N1CCC(Oc2ncccc2Cl)CC1	37.07
Cn1cc(C2=NOC(C(=O)NC3(c4cccc(F)c4)CCCC3)C2)cn1 (stereo unspecified)	-24.87
Cc1noc(C)c1CN1CCOCC12CCN(c1nccs1)CC2.O=C(O)C(F)(F)F	-2.189
Cc1ccccc1OCC1CCCN(c2cc(N)nc(N)n2)C1 (stereo unspecified)	79.75
CS(=O)(=O)N1CCN(c2cc(N3CCCC3CO)ncn2)CC1 (stereo unspecified)	0.6089
